Pf Dd2 growth: inhibitors of Plasmodium falciparum Dd2 growth; P. falciparum Dd2 growth, SYBR Green, 72 h; hits give low values; activity change, % at 10 µM; 2.3% of 94,000 active; in the data active means activity change below about -80%; inconclusive means no clear call, values can overlap the other calls
C diff HTS: inhibitors of Clostridium difficile growth | growth activity, negative = inhibition, % at 16 µg/mL (by protocol) | AID 1259249 | Clostridium difficile clinical isolate growth, OD600, 24 h; hits give low values | 0.25% of 86,000 active;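 active means mean growth activity at or below -80% and every replicate also at or below -80%; inconclusive means mean at or below -80% but some replicate above -80%; inactive means mean growth activity above -80%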;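 further: 0% = DMSO wells and -100% = levofloxacin 16 µg/mL wells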
T cruzi growth: inhibitors of T. cruzi proliferation. inhibition, % at 8.34 µM. AID 624255. 5.9% of 77,000 active. T. cruzi beta-gal in NIH3T3, GalScreen luminescence, 90 h;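 active means mean inhibition above about 93%, with at least 55% of replicates each passing it, limit read from the data, passing the limit was not always enough; inconclusive means only one of those two conditions holds; inactive means neither condition holds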
The depositor's hits bear a star; ? = inconclusive; / = no result given; ! = a repeat was not active. Rows were chosen to be rich in hits. Some 6.8% of all compounds tested hit in one or more screens of this group.

SMILES	Pf Dd2 growth	C diff HTS	T cruzi growth
O=C(Nc1ccc2c(c1)[C@H]1C[C@H](CC(=O)N3CCc4ccccc4C3)O[C@@H](CO)[C@H]1O2)C1CCC1	-6	0	7
Cc1ccc(S(=O)(=O)N(C)C[C@H]2Oc3cc(C4=CCCC4)ccc3S(=O)(=O)N([C@H](C)CO)C[C@H]2C)cc1	-22	2	/
C[C@H](CO)N1C[C@H](C)[C@H](CN(C)C(=O)CCC(F)(F)F)OCc2cn(nn2)CCCC1=O	10	-1	-4
C[C@H]1CN([C@@H](C)CO)C(=O)c2c(c3ccccc3n2C)-c2ccccc2CO[C@@H]1CN(C)C(=O)Nc1cccc(C(F)(F)F)c1	-94*	12	/
O=C(Nc1ccc(C(F)(F)F)cc1)N1C[C@@H]2N[C@H](C1)C2c1ccc(-c2cccnc2)cc1 (stereo partly specified)	-91*!	-102*!	/
C[C@H](CO)N1C[C@H](C)[C@H](CN(C)C(=O)Nc2cccc3ccccc23)Oc2ccc(NC(=O)CCCN(C)C)cc2C1=O	5	-5	/
CCCN(C)C[C@@H]1OCCCC[C@@H](C)Oc2ccc(NS(=O)(=O)c3ccc(C)cc3)cc2C(=O)N([C@@H](C)CO)C[C@@H]1C	-63	14	52
O=C(C[C@@H]1CC[C@@H](NS(=O)(=O)c2ccc(F)cc2)[C@@H](CO)O1)NC1CCC1	-1	0	-33
O=C(c1ccc2c(c1)OCO2)N1CC2(C1)[C@H](c1ccccc1)[C@H](CO)N2C(=O)C1CC1	15	3	/
Cc1cccc(-c2ccc([C@@H]3[C@H](CO)N4CCCCN(CCC(F)(F)F)C[C@@H]34)cc2)c1	-81*	21	84
COc1cccc(S(=O)(=O)Nc2ccc3c(c2)[C@@H]2C[C@@H](CC(=O)N4CCCCC4)O[C@H](CO)[C@@H]2O3)c1	12	/	5
C[C@@H]1CCCCO[C@H](CN(C)S(=O)(=O)c2cccs2)[C@@H](C)CN([C@H](C)CO)C(=O)c2cc(N(C)C)ccc2O1	-4	3	25
C[C@H](CO)N1C[C@H](C)[C@H](CN(C)Cc2cccc(C(F)(F)F)c2)OCc2ccccc2-c2c(n(C)c3ccccc23)C1=O	-83*	7	/
CC(C)CC#Cc1ccc([C@@H]2[C@@H](CO)N3CCCCN(S(=O)(=O)Cc4ccccc4)C[C@@H]23)cc1	-83*	-4	80
C[C@H]1CN([C@@H](C)CO)C(=O)Cc2cc(NC(=O)Nc3ccc(C(F)(F)F)cc3)ccc2O[C@@H]1CN(C)C(=O)Nc1ccc(F)cc1	-74	-2	4
COc1ccc(NC(=O)N(C)C[C@H]2Oc3ccc(NC(=O)Nc4ccc(C(F)(F)F)cc4)cc3CC(=O)N([C@H](C)CO)C[C@@H]2C)cc1	-88*	11	35
Cc1ccc(S(=O)(=O)N(C)C[C@@H]2Oc3ccc(NS(=O)(=O)c4ccc(Cl)cc4)cc3CC(=O)N([C@@H](C)CO)C[C@@H]2C)cc1	-81*	3	42
Cc1ccc(S(=O)(=O)N(C)C[C@H]2OCCCC[C@H](C)Oc3ccc(NC(=O)c4ccccc4)cc3C(=O)N([C@@H](C)CO)C[C@H]2C)cc1	-86*	/	-40
CNC[C@H]1Oc2ncc(Br)cc2C(=O)N([C@@H](C)CO)C[C@H]1C	14	/	/
Cc1ccc(-c2ccc3c(c2)O[C@@H](CN(C)Cc2ccc(C(=O)O)cc2)[C@@H](C)CN([C@@H](C)CO)S3(=O)=O)cc1	-48	5	46
O=C(O)C[C@H]1C[C@@H]2c3cc(NS(=O)(=O)c4ccccc4)ccc3O[C@@H]2[C@@H](CO)O1	25	0	9
CN1CCN(C(=O)C[C@H]2CC[C@H]3[C@H](COc4ccc(NC(=O)C5CCCCC5)cc4C(=O)N3C)O2)CC1	10	15	-12
COc1ccc(S(=O)(=O)N(C)C[C@H]2OCCCC[C@H](C)Oc3ccc(NC(=O)Nc4ccccc4)cc3C(=O)N([C@@H](C)CO)C[C@H]2C)cc1	-83*	-3	49
Cc1ccc(S(=O)(=O)N(C)C[C@H]2OCc3ccccc3-c3c(n(C)c4ccccc34)C(=O)N([C@H](C)CO)C[C@H]2C)cc1	-8	/	62
CO[C@H]1CN(C)C(=O)c2ccc(NS(C)(=O)=O)cc2OC[C@H](C)N(C(=O)C2CCOCC2)C[C@H]1C	0	/	16

Compound activity deposited in PubChem BioAssay by Broad Institute.
